Assay in all cases: PBM binding z-score (relative to random genomic background probes); higher = stronger binding; sequences stand for … in GC…GCGATTGACAGCGTAGAATGAAGG
Assay [1] relates to RARb homodimer (NR concentration 270 nM). The method in brief: (§1)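 Scanned fluorescence from custom Agilent 4×180K protein-binding microarrays was regression-normalized. Binding z-scores use random background probes as reference. Ligand-free nuclear receptor dimers were incubated on the arrays for 1 h and detected with antibodies against each partner (one per run).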
Assay [2] deals with RARg:RXRa (NR concentration 270 nM, RXRa partner concentration 90 nM). The method in brief:
as §1

For assay [3], the system named is RARg homodimer (NR concentration 270 nM). The method in brief:
as §1

The test system of assay [4] is RXRa DBDmut IVT, anti-RXR (DBD mutation: RXRa K156A/R161A, NR concentration 90 nM). In short, it runs like this: as §1
In assay [5] the test system is RXRa homodimer (NR concentration 180 nM). In short, it runs like this: as §1
Assay [6] deals with THRa:RXRa (NR concentration 90 nM, RXRa partner concentration 90 nM). The method in brief:
as §1

The subject of assay [7] is THRa homodimer (NR concentration 90 nM). The method in brief: as §1
Assay [8] deals with VDR homodimer (NR concentration 270 nM). The method in brief:
as §1

In the case of TCATATAGGTAAAGGTGAGAGTCGAACGATATGA, the PBM binding z-score in assay [1] was found to be 1.28; in assay [2], 1.29; in assay [3] it was 1.33; in assay [4], 0.713; in assay [5], 1.64; in assay [6], 0.888. In addition, the values for the PBM binding z-score in assay [7] and in assay [8] were -0.508 and -0.128, respectively.

TCGAGTGGGTTAGGGGCATTCAGAATGGCGTCGA: the PBM binding z-score in assay [1] was 1.21; in assay [2] it was 0.178; in assay [3], -0.204; in assay [4] it was 0.231; in assay [5], 0.603; in assay [6], 1.23. Further, the PBM binding z-score in assay [7] is 0.84; in assay [8] it was 1.54.

For ATGGAAAGGTCGAGGTGAGTATAGAGAAAGGGAA, the PBM binding z-score stood at 3.16 in assay [1]; 4.21 in assay [2]; 4.21 in assay [3]; 0.469 in assay [4]; 4.53 in assay [5]; 3.15 in assay [6]. Also, the PBM binding z-score in assay [7] was found to be 1.47; in assay [8], 0.902.

On to ATCGAAAGGTCGAGGTGAGTGTAGAGAAAGGGAA, for which the PBM binding z-score in assay [1] came to 2.96; in assay [2] it was 4.37; in assay [3] it was 4.06; in assay [4], 0.896; in assay [5], 4.28; in assay [6], 3.21. Further, the PBM binding z-score in assay [7] came out at 0.885; in assay [8], 0.854.

TAGCCTAGGTCAGATCGAGCCAGTATACGCTATA: the PBM binding z-score is 1.71 in assay [1]; 2.36 in assay [2]; 3.3 in assay [3]; -0.301 in assay [4]; 1.23 in assay [5]; 1.61 in assay [6]. Further, the values for the PBM binding z-score in assay [7] and in assay [8] were -0.233 and -0.594, respectively.

In the case of CCGACTGGGGCAAGGTTAGCATAACGCACAGCCA, the PBM binding z-score was 0.752 in assay [1]; 0.574 in assay [2]; 0.814 in assay [3]; -0.5 in assay [4]; 0.57 in assay [5]; 0.333 in assay [6]. The PBM binding z-score in assay [7] is -0.266; in assay [8], -0.191.

For the sequence TCGAGTAGGTTAGGAGCATTCAGAATGGCGTCGA, the PBM binding z-score in assay [1] is -0.383; in assay [2] it was -0.196; in assay [3], -0.317; in assay [4] it was -0.149; in assay [5] it was 0.0721; in assay [6], -0.459. Further, the figures for the PBM binding z-score in assay [7] and in assay [8] were -0.881 and -0.161, respectively.

Regarding CCTTACGGCTCAAGGTTATAGCACGGGTGGTACG, the PBM binding z-score in assay [1] was 0.426; in assay [2] it was 0.285; in assay [3], 0.278; in assay [4], -0.298; in assay [5], 0.615; in assay [6], 1.05. The PBM binding z-score in assay [7] came out at 0.716; in assay [8], 0.469.

On to TCTAGTTGGTCACGGAGGTCGCACACGACGGGTA, for which the PBM binding z-score was 2.48 in assay [1]; 2.11 in assay [2]; 2.3 in assay [3]; 0.614 in assay [4]; 2.16 in assay [5]; 1.91 in assay [6]. The PBM binding z-score in assay [7] amounted to 0.625; in assay [8] it was 1.18.

In the case of TCTTGTAGATCAAGAAGGTTAAGAAAGCCTGAGT, the PBM binding z-score worked out at 0.784 in assay [1]; 0.407 in assay [2]; 0.315 in assay [3]; 0.387 in assay [4]; 0.863 in assay [5]; 0.451 in assay [6]. In addition, the figures for the PBM binding z-score in assay [7] and in assay [8] were -0.553 and 0.21, respectively.

For the sequence ATCTCTCGGTAAAGTTCAGTGAAAGATCGATAGA, the PBM binding z-score in assay [1] is 2.62; in assay [2], 2.19; in assay [3], 2.56; in assay [4], 1.17; in assay [5], 1.06; in assay [6], 0.717. Further, the PBM binding z-score in assay [7] came to 0.426; in assay [8] it was 2.27.

Regarding CCGACTGGGGCAAGATTACCATAACGCACAGCCA, the PBM binding z-score in assay [1] is 0.349; in assay [2] it was 0.185; in assay [3], 0.477; in assay [4], -0.0134; in assay [5], 0.0853; in assay [6] it was -0.474. Moreover, the PBM binding z-score is -0.565 in assay [7] and -0.566 in assay [8].

Regarding ATACCAAGGTGATCGTGACGTCGTTGATACTAAC, the PBM binding z-score in assay [1] stood at 0.537; in assay [2], 0.459; in assay [3], 0.417; in assay [4] it was 0.283; in assay [5], 0.575; in assay [6], 1.05. Besides, the results for the PBM binding z-score in assay [7] and in assay [8] were 0.655 and -0.00274, respectively.

Regarding GCGACTGGGGCAAAGCAGGTTCCCATAAGGTTGG, the PBM binding z-score is 0.109 in assay [1]; -0.179 in assay [2]; 0.0897 in assay [3]; -0.512 in assay [4]; -0.314 in assay [5]; 1.38 in assay [6]. Besides, the figures for the PBM binding z-score in assay [7] and in assay [8] were -0.261 and -0.513, respectively.

For the origin of these results see the supplement of paper PMC6555819.
